According to PubChem BioAssay (Tox21):
Records with an inconclusive call do not appear. Calls of active or inactive are those of the source. Calls follow the shape of the full dose curve. Where a SMILES comes first, the peptide text is derived from it. [ ]: non-standard residue; d: D form. pGlu = O=C1CC[C@@H](C(=O)O)N1

What follows are molecules tested against Thyrotropin receptor (Homo sapiens) (UniProt P16473) (assay: qHTS assay to identify small molecule antagonists of the thyroid stimulating hormone receptor (TSHR) signaling pathway (AID 1259385; also: nearly all actives have a fitted effect of over 20% in size)). Conditions: TSHR-HEK293 cAMP HTRF, TSH-stimulated antagonist mode; series mostly up to 92.4 µM; activity change, negative = inhibition: at the top concentration.
Chain of Thyrotropin receptor (Homo sapiens) (P16473 whole entry, looked up): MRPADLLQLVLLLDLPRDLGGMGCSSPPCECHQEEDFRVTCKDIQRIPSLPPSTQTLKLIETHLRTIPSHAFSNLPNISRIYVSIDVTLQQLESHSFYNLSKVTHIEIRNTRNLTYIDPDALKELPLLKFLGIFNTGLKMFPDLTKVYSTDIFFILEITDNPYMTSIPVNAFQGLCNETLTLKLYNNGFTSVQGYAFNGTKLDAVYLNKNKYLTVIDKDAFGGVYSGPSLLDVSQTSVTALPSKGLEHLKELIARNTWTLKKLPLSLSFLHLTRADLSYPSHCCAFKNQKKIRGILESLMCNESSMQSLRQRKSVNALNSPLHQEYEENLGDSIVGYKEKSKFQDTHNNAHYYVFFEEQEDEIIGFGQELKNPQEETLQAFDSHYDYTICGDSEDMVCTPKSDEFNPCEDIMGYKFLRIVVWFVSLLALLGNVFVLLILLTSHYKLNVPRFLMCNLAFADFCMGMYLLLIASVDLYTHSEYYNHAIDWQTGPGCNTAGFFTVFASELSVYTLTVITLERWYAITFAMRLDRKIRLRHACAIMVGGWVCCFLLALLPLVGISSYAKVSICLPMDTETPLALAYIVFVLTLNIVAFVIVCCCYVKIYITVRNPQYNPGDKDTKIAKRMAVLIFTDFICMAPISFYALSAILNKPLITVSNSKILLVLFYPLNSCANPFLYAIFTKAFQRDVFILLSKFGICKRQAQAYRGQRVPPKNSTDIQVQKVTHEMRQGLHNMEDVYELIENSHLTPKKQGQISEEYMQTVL
From the text: U.S. Tox21 Program National Center for Advancing Translational Sciences [NCATS] NIH Chemical Genomics Center [NCGC] U.S. Environmental Protection Agency [EPA] National Institutes of Environmental Health Sciences [NIEHS] National Toxicology Program [NTP] U.S. Food and Drug Administration [FDA] Tox21 Assay Overview: TSHR is the receptor for thyrotropin (thyroid stimulating hormone or TSH), a member of the glycoprotein hormone family. TSH is released by the anterior pituitary gland and is the main regulator of thyroid gland growth and development. Upon binding circulating thyrotropin, a G-protein signal cascade activates adenylyl cyclase and […] cAMP concentration is increased. cAMP is a key second messenger involved extensively in cellular signal transduction pathways associated with the majority of G-protein coupled receptors (GPCRs). The activation of these GPCRs by neurotransmitters, lipids, nucleotides, peptides and hormones results in the activation or the inhibition of plasma membrane-bound adenylate cyclase through heterotrimeric G-proteins. A cell-based TSHR assay can be used to screen chemical compounds that modulate TSHR either in agonist or antagonist mode.
Tox21 Assay Protocol Summary: TSHR-Hek293 cells were dispensed at 800 cells/4uL/well in 1536-well white plates using a Multidrop dispenser. After the assay plates were incubated at a 37C/5% CO2 incubator for 18 hrs, 23 nL of compounds dissolved in DMSO, positive controls or DMSO only was transferred to the assay plate by a pin tool, followed by 1 ul medium containing Ro20-1724. For the antagonist mode screening, 1 uL of TSH was added on the top of the cell/compound mixtures to achieve a final agonist concentration of 1.5 ng/mL. After 30 min of incubation at room temperature, 2.5 ul/well of cAMP-d2 and 2.5 ul/well of anti-cAMP-cryptate were added respectively into the assay plates using a Flying Reagent Dispenser. The plates were incubated at room temperature for 1 hr. The fluorescence intensity in the plates was measured using an Envision plate reader. Each test compound was measured at 15 concentrations and in triplicates.
% is scaled to controls: 0 for no effect and ±100 for the full control effect.

Row | Compound | activity change, negative = inhibition
1 | COc1cc(C(=O)OC(COCCC(C)C)CN2CCOCC2)cc(OC)c1OC (stereo not given) | -4.06% [at 42.5 µM] (inactive)
2 | CN(C)[C@@H]1C(=O)C(C(=O)NCN2CCCC2)=C(O)[C@@]2(O)C(=O)C3=C(O)c4c(O)cccc4[C@@](C)(O)C3C[C@@H]12 (stereo not given in full) | 1.67% [at 42.5 µM] (inactive)
3 | CC(C)(C)C(=O)Oc1ccc(S(=O)(=O)Nc2ccccc2C(=O)NCC(=O)O)cc1 | 2.38% [at 42.5 µM] (inactive)
4 | O=C(c1ccccc1O)c1ccccc1O | -9.22% (inactive)
5 | [Ca+2] | 0.811% (inactive)
6 | CCCCc1ccc2c(n1)[C@@H](c1ccc(OC)cc1C[C@H](C)C(=O)O)[C@H](C(=O)O)[C@H]2c1ccc2c(c1)OCO2 | -2.09% (inactive)
7 | CC(C)NNC(=O)c1ccncc1 | 2.09% [at 42.5 µM] (inactive)
8 | CC1=NN(c2cccc(S(=O)(=O)O)c2)C(=O)C1 | 0.262% (inactive)
9 | C=C(C)C(=O)OCCOCCOCCOCCOC(=O)C(=C)C | -0.427% (inactive)
10 | FB(F)F | -0.198% (inactive)
11 | O=C(O)CCSCCC(=O)O | 2.2% (inactive)
12 | CC1=NN(c2cc(S(=O)(=O)O)ccc2Cl)C(=O)C1N=Nc1ccccc1 (stereo not given) | -0.609% (inactive)
13 | CC(=O)c1ccc2ccccc2c1 | -0.0579% (inactive)
14 | Cc1cccc(C)c1NC(=O)CC12CCCN1CCC2 | -0.551% [at 42.5 µM] (inactive)
15 | O=C(O)CC(C(=O)O)S(=O)(=O)O (stereo not given) | -1.69% (inactive)
16 | C1CCC2=NCCCN2CC1 | -0.79% (inactive)
17 | O=C(O)Cc1csc(-c2ccc(Cl)cc2)n1 | -1.5% [at 42.5 µM] (inactive)
18 | CC(=O)N1C[C@H](O)C[C@H]1C(=O)O | 4.06% [at 42.5 µM] (inactive)
19 | CC(C#N)(CCC(=O)O)N=NC(C)(C#N)CCC(=O)O (stereo not given) | -0.0325% (inactive)
20 | CCN[C@H]1C[C@H](C)S(=O)(=O)c2sc(S(N)(=O)=O)cc21 | -0.0727% [at 42.5 µM] (inactive)

Row | Compound | activity change, negative = inhibition
21 | Nc1ccccn1 | 2.4% (inactive)
22 | Nc1ccncc1N | 6.33% [at 42.5 µM] (inactive)
23 | O=[N+]([O-])c1cncn1CCN1CCOCC1 | 0.0496% [at 42.5 µM] (inactive)
24 | CCNC(=O)[C@@H]1CCCN1C(=O)[C@H](CCCN=C(N)N)NC(=O)[C@H](CC(C)C)NC(=O)CNC(=O)[C@H](Cc1ccc(O)cc1)NC(=O)[C@H](CO)NC(=O)[C@H](Cc1c[nH]c2ccccc12)NC(=O)[C@H](Cc1cnc[nH]1)NC(=O)[C@@H]1CCC(=O)N1 ([pGlu]HWSYGLRP-NHEt) | -2.18% [at 42.5 µM] (inactive)
25 | C=CCCCCCCCCC(=O)OCC | -0.164% (inactive)
26 | CCN(C=O)CC | -7.12% (inactive)
27 | CC(C)C1CCC(O)CC1 (stereo not given) | -0.0125% (inactive)
28 | C[N+](C)(CCOc1ccccc1)Cc1cccs1 | -3.28% [at 42.5 µM] (inactive)
29 | Cc1ccc(C(=O)c2ccccc2)cc1 | -7.79% (inactive)
30 | CCC(C)(CCCC(C)C)OC(C)=O (stereo not given) | 0.26% (inactive)
31 | NC(CCC(=O)O)C(=O)O (stereo not given) | -3.49% (inactive)
32 | CCCCN1C=CN(C)C1 | 1.39% [at 19 µM] (inactive)
33 | Clc1cc(Cl)c(Cl)nc1Cl | -0.212% (inactive)
34 | C[N+]1(C)[C@@H]2CC(OC(=O)[C@H](CO)c3ccccc3)C[C@H]1[C@@H]1O[C@@H]12 (stereo not given in full) | 1.26% [at 42.5 µM] (inactive)
35 | CC(C)C[C@@H](N)C(=O)O | 2.7% [at 19 µM] (inactive)
36 | CCOc1ccc2nc(S(N)(=O)=O)sc2c1 | 2.02% [at 42.5 µM] (inactive)
37 | Cc1ccc(C(=O)c2ccc(CC(=O)O)n2C)cc1 | -0.742% [at 42.5 µM] (inactive)
38 | O=C(CO)[C@@H](O)[C@H](O)[C@@H](O)CO | 2.94% [at 42.5 µM] (inactive)
39 | CC1(C)OC[C@@H](COC(=O)CCc2ccc(OC[C@@H](O)CNCCNC(=O)N3CCOCC3)cc2)O1 | 0.689% [at 42.5 µM] (inactive)
40 | CC(C)C(=O)OC(=O)C(C)C | 2.66% (inactive)
